Reference: PubChem BioAssay (NCI)
Compounds without any hit were thinned out: in the full panel of roughly 83,000, 20% have a hit.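 The test compound was applied at a single concentration to cells in 96-well plates for 48 hours, and percent growth was recorded.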 A number with no mark means an inactive call. Activity calls are given as the source filed them. How the source made its calls: active means growth percent below 10; inactive means the rest.

Legend:
Assay in all cases: NCI-60 one-dose screen, 48 h (100 = growth as untreated, 0 = no growth, -100 = all killed)
Conditions in all cases: 10 µM
[1] = system: NCI-H23 lung
[2] = system: NCI-H226 lung
[3] = system: NCI-H322M lung
[4] = system: HOP-62 NSCLC
[5] = system: NCI-H460 lung
[6] = system: HOP-92 NSCLC
[7] = system: NCI-H522 lung
[8] = system: A549/ATCC NSCLC
[9] = system: 786-0 renal
[10] = system: COLO 205 colon

Cc1cc(C)c2c(Nc3ncnc4c3sc3nc(C)cc(C)c34)n[nH]c2n1
growth [1]: 98.6%
growth [2]: 93.8%
growth [3]: 111%
growth [4]: 95%
growth [5]: 104%
growth [6]: 102%
growth [7]: 96.9%
growth [8]: 102%
growth [9]: 106%
growth [10]: 109%

COc1cc(OC)cc(N2CCN(C(=O)Nc3nc4cc(F)ccc4nc3OC)CC2)c1
growth [1]: 20.4%
growth [2]: 43.3%
growth [3]: 29.3%
growth [4]: 34.7%
growth [5]: 5% (active)
growth [6]: 39.8%
growth [7]: -3.96% (active)
growth [8]: 19.8%
growth [9]: 15%
growth [10]: -65.4% (active)

O=C(O)CN1C(=O)C=CC1=O
growth [1]: 106%
growth [2]: 108%
growth [3]: 90.9%
growth [4]: 107%
growth [5]: 107%
growth [6]: 111%
growth [7]: 103%
growth [8]: 108%
growth [9]: 103%
growth [10]: 94.8%

COc1ccc(S(=O)(=O)Nc2ccc(OCc3nnc(-c4ccc(Cl)cc4)o3)c(F)c2)cc1
growth [1]: 43.4%
growth [2]: 59.8%
growth [3]: 80.2%
growth [4]: 74.4%
growth [5]: 59.4%
growth [6]: 60.6%
growth [7]: 43.4%
growth [8]: 47.4%
growth [9]: 67.8%
growth [10]: 89.2%

CCCc1c(C)nc2scc(-c3ccc(Cl)cc3)n2c1=O
growth [1]: 100%
growth [2]: -100% (active)
growth [3]: 102%
growth [4]: 88.9%
growth [5]: 108%
growth [6]: 92.5%
growth [7]: 94.3%
growth [8]: 104%
growth [9]: 101%
growth [10]: 103%

Nc1ccc(Sc2ccc3c4c2cccc4c(=O)n2c4ccccc4nc32)cc1
growth [1]: 37.5%
growth [2]: 40.6%
growth [3]: 61.8%
growth [4]: 51.2%
growth [5]: 9.47% (active)
growth [6]: 28.7%
growth [7]: 60%
growth [8]: 20.6%
growth [9]: 37.3%
growth [10]: 50.8%

CC1(C)Cc2c(cn(Cc3ccccc3)c2-c2ccccc2)-c2oncc21
growth [1]: 96.7%
growth [2]: 92.2%
growth [3]: 126%
growth [4]: 107%
growth [5]: 113%
growth [6]: 67.8%
growth [7]: 90.1%
growth [8]: 86.2%
growth [9]: 97.5%
growth [10]: 103%

Oc1ccccc1-c1nnc(Cn2c(Cc3cccc4ccccc34)nc3ccccc32)o1
growth [1]: 90.8%
growth [2]: 93.1%
growth [3]: 84.4%
growth [4]: 87.6%
growth [5]: 108%
growth [6]: 78.3%
growth [7]: 92.2%
growth [8]: 100%
growth [9]: 103%
growth [10]: 110%

CCOC(=O)c1cc2c(n1Cc1cccc(OC)c1)-c1oncc1CC2
growth [1]: 48.9%
growth [2]: 50%
growth [3]: -0.987% (active)
growth [4]: 37.8%
growth [5]: 10%
growth [6]: 30.5%
growth [7]: 13.7%
growth [8]: 42.6%
growth [9]: 36.5%
growth [10]: 9.01% (active)

COc1cc([C@@H]2c3cc4c(cc3[C@H](SC(=N)N)[C@H]3COC(=O)[C@H]23)OCO4)cc(OC)c1OC
growth [1]: 13.7%
growth [2]: 0.754% (active)
growth [3]: 13%
growth [4]: 51.4%
growth [5]: 5.84% (active)
growth [6]: 68.5%
growth [7]: -7.12% (active)
growth [8]: 18.3%
growth [9]: 10.3%
growth [10]: -67.2% (active)

Cc1nc2cc(-n3c(-c4ccc(F)cc4)nc4ccccc4c3=O)ccc2n1Cc1ccccc1
growth [1]: 42.1%
growth [2]: 3.55% (active)
growth [3]: 38.2%
growth [4]: 45.1%
growth [5]: -38.9% (active)
growth [6]: -15.6% (active)
growth [7]: 44.5%
growth [8]: -25.4% (active)
growth [9]: 7.98% (active)
growth [10]: 4.23% (active)

COc1ccc(-c2nc(SCC(=O)c3ccc(Br)cc3)[nH]c(=O)c2C#N)cc1
growth [1]: 106%
growth [2]: 98.1%
growth [3]: 97.3%
growth [4]: 101%
growth [5]: 108%
growth [6]: 85.9%
growth [7]: 95.4%
growth [8]: 99.6%
growth [9]: 89.9%
growth [10]: 119%

COC(=O)c1cnc2c(c1)Oc1ccc(Cl)cc1-c1cc(C)nn1-2
growth [1]: 74.5%
growth [2]: 66.3%
growth [3]: 66.9%
growth [4]: 68.3%
growth [5]: 29.5%
growth [6]: 85.6%
growth [7]: 82.3%
growth [8]: 59.2%
growth [9]: 97.5%
growth [10]: 71.5%

COCCNCC(O)Cn1c2ccc(Cl)cc2c2cc(Cl)ccc21 (stereo not given)
growth [1]: -36.8% (active)
growth [2]: 43.1%
growth [3]: -20.1% (active)
growth [4]: 17%
growth [5]: 5.55% (active)
growth [6]: 135%
growth [7]: -62.8% (active)
growth [8]: -10.2% (active)
growth [9]: 21.9%
growth [10]: -67.9% (active)

COc1ccc(-c2csc(NC(=O)CO[N+](=O)[O-])n2)cc1
growth [1]: 93.4%
growth [2]: 102%
growth [3]: 96.1%
growth [4]: 101%
growth [5]: 94.1%
growth [6]: 118%
growth [7]: -39.7% (active)
growth [8]: 84.9%
growth [9]: 113%
growth [10]: 89.1%

CCN(Cc1ccccc1)C1CCN(Cc2cc(Br)ccc2O)CC1
growth [1]: 41.3%
growth [2]: 63.4%
growth [3]: 88.8%
growth [4]: 58.1%
growth [5]: 49.6%
growth [6]: 5.9% (active)
growth [7]: 61%
growth [8]: 58.9%
growth [9]: 62.7%
growth [10]: -20.6% (active)

O=C(Nc1cccc(C(F)(F)F)c1)C(Cl)Cl
growth [1]: 94.1%
growth [2]: 101%
growth [3]: 87.5%
growth [4]: 96.5%
growth [5]: 102%
growth [6]: 81.7%
growth [7]: 98.2%
growth [8]: 98%
growth [9]: 101%
growth [10]: 101%

Nc1ncncc1-c1ccc(F)cc1
growth [1]: 108%
growth [2]: 108%
growth [3]: 108%
growth [4]: 105%
growth [5]: 110%
growth [6]: 95.9%
growth [7]: 119%
growth [8]: 106%
growth [9]: 104%
growth [10]: 114%

COc1ccc(-c2nc(-c3ccccc3)c(-c3ccccc3)[nH]2)cc1OC1CCCC1
growth [1]: 73.1%
growth [2]: 88.9%
growth [3]: 66%
growth [4]: 113%
growth [5]: 61.4%
growth [6]: 12.6%
growth [7]: 36.1%
growth [8]: 61.8%
growth [9]: 78.6%
growth [10]: 86.3%

CC(C)C[C@H](NC(=O)CCn1ccc2ccccc2c1=O)B(O)O
growth [1]: 63.4%
growth [2]: -16.2% (active)
growth [3]: 91%
growth [4]: 82.7%
growth [5]: 93.8%
growth [6]: 90.1%
growth [7]: 19.9%
growth [8]: 58%
growth [9]: 48.5%
growth [10]: 48.7%

O=[N+]([O-])c1ccc(-c2nc(Cl)c3c(n2)CCCC3)o1
growth [1]: 88.5%
growth [2]: 63.6%
growth [3]: 102%
growth [4]: 64%
growth [5]: 34%
growth [6]: 85.2%
growth [7]: -41.3% (active)
growth [8]: 83%
growth [9]: 107%
growth [10]: 68.5%

CCN(CCCNC(=O)Cc1cc(=O)oc2cc(N(C)C)ccc12)CCNc1ccnc2cc(Cl)ccc12
growth [1]: 94.9%
growth [2]: 93.1%
growth [3]: 91%
growth [4]: 85.6%
growth [5]: 92.3%
growth [6]: 59.5%
growth [7]: 56.8%
growth [8]: 93.4%
growth [9]: 86.3%
growth [10]: 68.1%

O=S(=O)(NCl)c1ccccc1
growth [1]: 104%
growth [2]: 110%
growth [3]: 88.1%
growth [4]: 110%
growth [5]: 105%
growth [6]: 108%
growth [7]: 99.6%
growth [8]: 94.7%
growth [9]: 95.9%
growth [10]: 113%

Cc1ccccc1[P+](Cc1ccccc1)(c1ccccc1)c1ccccc1
growth [1]: 9.83% (active)
growth [2]: 39.5%
growth [3]: 42.3%
growth [4]: 32.3%
growth [5]: 17.5%
growth [6]: -21.8% (active)
growth [7]: -15.8% (active)
growth [8]: 19.7%
growth [9]: 43.7%
growth [10]: -56% (active)

COc1cccc2c1O/C(=C\c1ccc([N+](=O)[O-])s1)C2=O
growth [1]: 71.8%
growth [2]: 97.1%
growth [3]: 82%
growth [4]: 92.4%
growth [5]: 70.9%
growth [6]: 14.6%
growth [7]: -65% (active)
growth [8]: 78.5%
growth [9]: 103%
growth [10]: 67.3%

COc1ccc(C2=Cc3ccc(OC(C)=O)cc3OC2)cc1
growth [1]: 95.9%
growth [2]: 91.1%
growth [3]: 92.3%
growth [4]: 109%
growth [5]: 103%
growth [6]: 91.8%
growth [7]: 75.4%
growth [8]: 88.3%
growth [9]: 100%
growth [10]: 110%

Cc1ccc2oc(=O)cc(/C(=C3/C=CC=N3)c3ccc[nH]3)c2c1
growth [1]: 9.51% (active)
growth [2]: -7.14% (active)
growth [3]: 25.4%
growth [4]: -11.3% (active)
growth [5]: -2.31% (active)
growth [6]: 7.28% (active)
growth [7]: -33.2% (active)
growth [8]: -21% (active)
growth [9]: 3.15% (active)
growth [10]: -53.6% (active)

CC(=O)[C@H]1CC[C@H]2[C@@H]3CC[C@@H]4CC=C(C=O)C[C@]4(C)[C@H]3CC[C@]12C
growth [1]: 92.7%
growth [2]: 99.4%
growth [3]: 97.6%
growth [4]: 122%
growth [5]: 103%
growth [6]: 68.1%
growth [7]: 82.5%
growth [8]: 92.4%
growth [9]: 93.2%
growth [10]: 105%
